# In paper PMC7862700, “An all-to-all approach to the identification of sequence-specific readers for epigenetic DNA modifications on cytosine”:
# Experiments:
# Test in all cases: DAPPL (digital affinity profiling via proximity ligation, sequencing); 10 mM Tris-HCl pH 7.5, 50 mM NaCl, 1 mM DTT, 4% glycerol, room temperature, 30 min; GST-TFs on glutathione beads, 16-mer random dsDNA library, 0.1% formaldehyde crosslink after washing; high values mean tight binding
# FEV = molecular target: T1, FEV (Homo sapiens, UniProt Q99581 1-238); conditions: protein: recombinant; tags: N-terminal GST; dsDNA, one strand shown
# T1 sequence: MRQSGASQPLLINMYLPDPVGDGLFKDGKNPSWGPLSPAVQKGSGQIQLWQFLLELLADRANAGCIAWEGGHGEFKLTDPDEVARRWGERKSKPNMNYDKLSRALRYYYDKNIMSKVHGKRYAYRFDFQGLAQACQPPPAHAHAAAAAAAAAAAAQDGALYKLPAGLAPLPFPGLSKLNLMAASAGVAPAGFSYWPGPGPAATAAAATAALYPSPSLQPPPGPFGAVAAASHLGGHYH
# In short: (§1)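 GST fusions of human transcription factors were expressed in yeast and captured with glutathione beads. Once given DNA barcodes and pooled alongside a tag-only sample, they were incubated for 30 min at room temperature with 200 nmole of a random double-stranded 16-mer DNA library in Tris/NaCl/DTT/glycerol buffer, then washed, crosslinked (0.1% formaldehyde), proximity-ligated, PCR-amplified and sequenced on an Illumina NextSeq500. The binding signal of each hexamer is its read frequency for a factor divided by its frequency for the tag-only sample.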
# ETV5 = ETV5 (Homo sapiens, UniProt P41161 1-510); conditions: protein: recombinant; tags: N-terminal GST; dsDNA, one strand shown
# In short: as §1
# HSF1 = HSF1 (Homo sapiens, UniProt Q00613 1-529); conditions: protein: recombinant; tags: N-terminal GST; chain copies: 3; dsDNA, one strand shown
# In short: as §1
# SPIC = molecular target: T2, SPIC (Homo sapiens, UniProt Q8N5J4 1-248); conditions: protein: recombinant; tags: N-terminal GST; dsDNA, one strand shown
# T2 sequence: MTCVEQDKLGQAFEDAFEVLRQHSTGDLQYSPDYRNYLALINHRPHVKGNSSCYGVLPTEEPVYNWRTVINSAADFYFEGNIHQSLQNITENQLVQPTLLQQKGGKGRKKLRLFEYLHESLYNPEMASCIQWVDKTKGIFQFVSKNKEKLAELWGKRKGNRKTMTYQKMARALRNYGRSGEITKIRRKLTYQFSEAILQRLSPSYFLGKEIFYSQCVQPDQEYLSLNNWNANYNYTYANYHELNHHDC
# In short: as §1
# ELF4 = ELF4 (Homo sapiens, UniProt Q99607 1-663); conditions: protein: recombinant; tags: N-terminal GST; dsDNA, one strand shown
# In short: as §1
# ELK4 = molecular target: T3, ELK4 (Homo sapiens, UniProt P28324-2 1-405); conditions: protein: recombinant; tags: N-terminal GST; dsDNA, one strand shown
# T3 sequence: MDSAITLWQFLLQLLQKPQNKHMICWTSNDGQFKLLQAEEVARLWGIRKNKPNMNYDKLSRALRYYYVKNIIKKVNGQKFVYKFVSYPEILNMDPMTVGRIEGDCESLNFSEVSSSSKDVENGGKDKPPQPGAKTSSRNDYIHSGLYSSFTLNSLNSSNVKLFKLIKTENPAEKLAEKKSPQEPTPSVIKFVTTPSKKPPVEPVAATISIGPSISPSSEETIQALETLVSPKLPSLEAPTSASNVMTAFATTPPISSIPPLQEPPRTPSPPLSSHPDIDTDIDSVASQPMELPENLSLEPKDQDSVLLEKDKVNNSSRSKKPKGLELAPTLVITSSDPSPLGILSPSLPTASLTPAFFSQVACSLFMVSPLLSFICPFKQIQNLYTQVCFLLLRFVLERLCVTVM
# In short: as §1
# ETV2 = molecular target: T4, ETV2 (Homo sapiens, UniProt O00321 1-342); conditions: protein: recombinant; tags: N-terminal GST; dsDNA, one strand shown
# T4 sequence: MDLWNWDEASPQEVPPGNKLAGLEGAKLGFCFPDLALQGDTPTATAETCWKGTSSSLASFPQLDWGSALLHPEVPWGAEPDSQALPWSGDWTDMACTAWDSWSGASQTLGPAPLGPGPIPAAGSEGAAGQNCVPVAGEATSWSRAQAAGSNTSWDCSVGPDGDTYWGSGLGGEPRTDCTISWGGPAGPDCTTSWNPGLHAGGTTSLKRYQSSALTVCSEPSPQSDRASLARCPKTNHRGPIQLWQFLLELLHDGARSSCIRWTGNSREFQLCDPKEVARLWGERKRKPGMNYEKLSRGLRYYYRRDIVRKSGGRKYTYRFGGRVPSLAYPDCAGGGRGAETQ
# In short: as §1
# ELF3 = molecular target: T5, ELF3 (Homo sapiens, UniProt P78545 1-371); conditions: protein: recombinant; tags: N-terminal GST; dsDNA, one strand shown
# T5 sequence: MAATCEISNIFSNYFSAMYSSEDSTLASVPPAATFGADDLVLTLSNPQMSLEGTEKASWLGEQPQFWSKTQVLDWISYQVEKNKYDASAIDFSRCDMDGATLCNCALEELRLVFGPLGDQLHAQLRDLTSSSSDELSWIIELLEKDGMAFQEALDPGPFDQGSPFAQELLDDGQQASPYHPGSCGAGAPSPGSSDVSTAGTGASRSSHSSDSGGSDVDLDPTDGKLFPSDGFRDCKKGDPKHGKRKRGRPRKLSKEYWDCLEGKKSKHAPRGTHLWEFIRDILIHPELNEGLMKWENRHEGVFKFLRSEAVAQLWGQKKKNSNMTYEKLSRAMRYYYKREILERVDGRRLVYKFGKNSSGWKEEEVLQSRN
# In short: as §1
# CRX = CRX (Homo sapiens, UniProt O43186 1-299); conditions: protein: recombinant; tags: N-terminal GST; dsDNA, one strand shown
# In short: as §1
# ETV1 = ETV1 (Homo sapiens, UniProt P50549 1-477); conditions: protein: recombinant; tags: N-terminal GST; dsDNA, one strand shown
# In short: as §1
# Chain of ETV1 (P50549 whole entry): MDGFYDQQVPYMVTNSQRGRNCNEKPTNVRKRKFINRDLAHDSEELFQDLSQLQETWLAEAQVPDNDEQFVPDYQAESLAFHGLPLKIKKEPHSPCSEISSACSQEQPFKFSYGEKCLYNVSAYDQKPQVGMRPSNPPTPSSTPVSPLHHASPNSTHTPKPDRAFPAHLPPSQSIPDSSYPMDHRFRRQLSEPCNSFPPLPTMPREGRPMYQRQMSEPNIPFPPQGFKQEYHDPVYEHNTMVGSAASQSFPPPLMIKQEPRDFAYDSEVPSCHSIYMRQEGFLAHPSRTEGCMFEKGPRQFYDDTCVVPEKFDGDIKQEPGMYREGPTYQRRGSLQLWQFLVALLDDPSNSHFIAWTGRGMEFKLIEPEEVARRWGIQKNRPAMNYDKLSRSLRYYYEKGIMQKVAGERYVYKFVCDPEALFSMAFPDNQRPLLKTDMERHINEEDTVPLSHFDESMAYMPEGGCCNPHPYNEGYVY
# Chain of HSF1 (Q00613 whole entry): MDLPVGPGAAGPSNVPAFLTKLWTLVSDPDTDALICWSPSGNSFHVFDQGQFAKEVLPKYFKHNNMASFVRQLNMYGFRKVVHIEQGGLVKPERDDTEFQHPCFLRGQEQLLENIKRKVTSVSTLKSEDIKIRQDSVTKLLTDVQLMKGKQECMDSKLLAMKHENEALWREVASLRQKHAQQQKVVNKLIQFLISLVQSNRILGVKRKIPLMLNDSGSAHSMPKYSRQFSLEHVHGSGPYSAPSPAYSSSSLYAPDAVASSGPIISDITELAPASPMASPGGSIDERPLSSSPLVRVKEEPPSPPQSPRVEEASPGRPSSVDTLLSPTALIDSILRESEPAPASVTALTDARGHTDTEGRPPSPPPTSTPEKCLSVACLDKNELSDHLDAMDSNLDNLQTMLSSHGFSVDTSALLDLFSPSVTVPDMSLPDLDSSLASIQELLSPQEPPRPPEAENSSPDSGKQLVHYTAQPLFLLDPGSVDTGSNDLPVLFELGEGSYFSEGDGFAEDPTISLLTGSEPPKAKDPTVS
# Chain of ETV5 (P41161 whole entry): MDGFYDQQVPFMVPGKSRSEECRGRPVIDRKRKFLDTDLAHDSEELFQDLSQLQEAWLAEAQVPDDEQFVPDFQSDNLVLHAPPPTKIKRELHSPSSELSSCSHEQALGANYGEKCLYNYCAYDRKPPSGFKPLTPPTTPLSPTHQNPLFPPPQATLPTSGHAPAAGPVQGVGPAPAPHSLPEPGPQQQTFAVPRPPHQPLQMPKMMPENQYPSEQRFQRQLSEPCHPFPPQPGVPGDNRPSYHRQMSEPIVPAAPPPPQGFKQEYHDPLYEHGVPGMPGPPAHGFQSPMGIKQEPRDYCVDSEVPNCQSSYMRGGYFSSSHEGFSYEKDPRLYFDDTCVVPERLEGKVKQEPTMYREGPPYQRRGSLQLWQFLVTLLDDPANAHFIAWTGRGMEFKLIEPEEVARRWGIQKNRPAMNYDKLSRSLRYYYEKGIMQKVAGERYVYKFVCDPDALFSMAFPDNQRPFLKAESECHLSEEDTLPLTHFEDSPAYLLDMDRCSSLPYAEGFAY
# Chain of ELF4 (Q99607 whole entry): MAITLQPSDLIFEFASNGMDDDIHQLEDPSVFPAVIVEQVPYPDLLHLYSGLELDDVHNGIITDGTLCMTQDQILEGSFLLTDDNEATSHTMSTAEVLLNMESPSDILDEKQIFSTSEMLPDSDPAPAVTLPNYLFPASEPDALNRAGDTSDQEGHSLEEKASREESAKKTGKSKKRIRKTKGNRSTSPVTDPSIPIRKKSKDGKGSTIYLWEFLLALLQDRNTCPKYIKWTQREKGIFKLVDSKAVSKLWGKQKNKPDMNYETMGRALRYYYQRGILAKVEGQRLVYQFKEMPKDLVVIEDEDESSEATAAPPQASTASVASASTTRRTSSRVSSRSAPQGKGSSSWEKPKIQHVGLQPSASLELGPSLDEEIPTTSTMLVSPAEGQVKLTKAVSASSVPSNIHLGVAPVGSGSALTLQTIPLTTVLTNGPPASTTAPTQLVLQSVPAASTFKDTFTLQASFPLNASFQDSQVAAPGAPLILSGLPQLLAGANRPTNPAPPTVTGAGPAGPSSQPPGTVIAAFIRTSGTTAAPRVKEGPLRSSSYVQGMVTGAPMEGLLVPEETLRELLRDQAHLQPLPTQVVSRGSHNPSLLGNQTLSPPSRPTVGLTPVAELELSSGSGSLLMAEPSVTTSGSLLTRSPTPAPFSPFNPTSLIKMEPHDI
# Chain of CRX (O43186 whole entry): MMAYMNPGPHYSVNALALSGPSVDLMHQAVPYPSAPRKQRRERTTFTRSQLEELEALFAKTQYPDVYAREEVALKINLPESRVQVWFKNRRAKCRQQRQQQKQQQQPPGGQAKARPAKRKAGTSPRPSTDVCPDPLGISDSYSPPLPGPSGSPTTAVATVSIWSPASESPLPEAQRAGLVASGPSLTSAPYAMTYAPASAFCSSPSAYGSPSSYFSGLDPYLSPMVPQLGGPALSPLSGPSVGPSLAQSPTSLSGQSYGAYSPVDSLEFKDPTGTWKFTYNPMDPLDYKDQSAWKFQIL
sequence,measurement,setting,value
AAAAAA,binding signal,FEV,"1.37 fold enrichment (6-mer frequency, TF over GST control)"
same,binding signal,ETV5,"1.35 fold enrichment (6-mer frequency, TF over GST control)"
same,binding signal,HSF1,"1.41 fold enrichment (6-mer frequency, TF over GST control)"
same,binding signal,SPIC,"1.29 fold enrichment (6-mer frequency, TF over GST control)"
same,binding signal,ELF4,"1.37 fold enrichment (6-mer frequency, TF over GST control)"
same,binding signal,ELK4,"1.23 fold enrichment (6-mer frequency, TF over GST control)"
same,binding signal,ETV2,"1.35 fold enrichment (6-mer frequency, TF over GST control)"
same,binding signal,ELF3,"1.26 fold enrichment (6-mer frequency, TF over GST control)"
same,binding signal,CRX,"1.22 fold enrichment (6-mer frequency, TF over GST control)"
same,binding signal,ETV1,"1.27 fold enrichment (6-mer frequency, TF over GST control)"
